FAS TE block = inhibitors of human fatty acid synthase thioesterase domain; P49327; recombinant FAS-TE, OMFH fluorogenic substrate, fluorescence endpoint; inhibition, % at 15 µM; actives 0.67% (n = 360,000);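 active = compounds whose normalised, plate-corrected inhibition of enzyme fluorescence in the single-dose primary screen is 50% or more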;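 note: 0% = DMSO with enzyme and 100% = substrate without enzyme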
ADAM10 inh = inhibitors of human ADAM10; O14672; recombinant ADAM10, EDANS/DABCYL FRET peptide cleavage, 3 h; inhibition, % at 7 µM; actives 0.62% (n = 370,000); AID 720582;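 active = inhibition above a per-campaign cutoff equal to the mean of compounds falling between control-based bounds plus 3 SD, cut at about 20% in these data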;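 note: 0% = DMSO wells while the 100% control is not disclosed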
Target sequence (O14672 214-748 limits assumed): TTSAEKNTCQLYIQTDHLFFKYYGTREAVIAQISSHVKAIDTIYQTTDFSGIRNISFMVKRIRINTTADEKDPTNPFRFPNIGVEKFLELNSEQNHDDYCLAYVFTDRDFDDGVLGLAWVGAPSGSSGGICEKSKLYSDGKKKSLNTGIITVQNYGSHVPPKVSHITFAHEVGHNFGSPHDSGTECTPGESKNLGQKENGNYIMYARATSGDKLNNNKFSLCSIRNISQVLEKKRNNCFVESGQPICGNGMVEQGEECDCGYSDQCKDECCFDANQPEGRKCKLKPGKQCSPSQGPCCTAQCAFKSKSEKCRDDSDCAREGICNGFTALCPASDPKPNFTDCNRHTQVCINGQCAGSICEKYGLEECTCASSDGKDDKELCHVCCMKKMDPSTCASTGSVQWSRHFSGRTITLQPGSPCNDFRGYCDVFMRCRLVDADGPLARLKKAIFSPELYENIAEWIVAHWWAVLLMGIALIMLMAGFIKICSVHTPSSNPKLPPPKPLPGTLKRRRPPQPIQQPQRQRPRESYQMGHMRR
ADAM17 inh = ADAM17 inhibition, QFRET primary screen; P78536; inhibition, % at 6.95 µM; recombinant ADAM17, EDANS/DABCYL FRET peptide cleavage; actives 0.83% (n = 370,000);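 active = inhibition above the mean of compounds lying between control limits plus 3 SD, set per campaign, cut at about 8.5% in these data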;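 note: 0% = DMSO-only wells as the low control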
aDG glyco up = alpha-DG glycosylation activation; Pro5-aDG cells, alpha-DG glycosylation AlphaScreen (IIH6); 0% Pro5, 100% B10-LARGE cell signal; activation, % at 10 µM; actives 0.22% (n = 360,000); AID 624168;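 active = activation of at least 8% versus controls, or a plate z-score of at least 8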;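 note: Pro5 are CHO cells carrying HIG-tagged alpha-DG that lacks glycosylation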
NR3A LBD binder = modulates the human NR3A ligand-binding domain | NR3A LBD differential scanning fluorimetry, Tm shift; 0% = protein alone, 100% = glycine-bound protein | Tm shift relative to glycine control, % at 25 µM | actives 2.5% (n = 340,000) | AID 1259313;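 active = melting temperature shift of at least 10% of the positive control shift, at one fixed dose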
An asterisk follows results filed as active; i = inactive; nt = no result given. The list is not random: actives were taken first. Their share in the collection is about 4%.

SMILES	FAS TE block	ADAM10 inh	ADAM17 inh	aDG glyco up	NR3A LBD binder
COC1CCCCC1NS(=O)(=O)c1ccccc1 (configuration not stated)	-3	2	-1	0	18*
COc1cccc(NC(=O)C2CCN(S(=O)(=O)c3ccc4c(c3)N(C(C)=O)CCO4)CC2)c1	-3	-2	3	0	18*
CN(c1ccccc1)S(=O)(=O)c1ccc(Cl)c(C(=O)Nc2ccc(-c3nc4ccccc4[nH]3)cc2)c1	42	-10	0	0	19*
CCOc1ccc(/C=C(\C#N)C(=O)NCC2CCCO2)cc1OCC (configuration not stated)	-6	-27	-5	0	13*
O=S(=O)(N/N=C/c1c(F)cccc1Cl)c1ccccc1	-8	2	1	2	10*
COC(=O)c1ccc(C(=O)OC)c(NC(=O)/C=C/C(=O)O)c1	-1	i	-494	0	0
Cc1ccc2c([N+](=O)[O-])c(C)ccc2n1	1	3	-5	0	1
CCOP(=O)(OCC)/C(C#N)=C/c1ccc(-c2ccc(F)cc2F)o1	8	-12	-8	0	13*
O=C(Cc1cccs1)Nc1cccc(C(=O)Nc2ccc(C(=O)O)cc2)c1	-5	-1	0	0	23*
Cc1cccc(/C=N/NC(=O)c2cc(-c3cccnc3)nc3c2c(C)nn3-c2ccccc2)c1	15	-1	-1	0	24*
CCOc1cc(/C=C(/C#N)C(=O)Nc2ccc(O)cc2)cc(Br)c1O	2	4	3	-1	13*
CCOC1=C2[C@H](c3ccccc3)N(S(=O)(=O)c3ccc(C)cc3)C[C@H]2n2c(=O)n(-c3ccccc3)c(=O)n2C1	41	2	1	0	nt
O=C(NCCCN1CCOCC1)c1ccc(Sc2cccc(Cl)c2)c([N+](=O)[O-])c1	3	-10	-4	0	19*
COc1ccc(Cl)cc1-c1nc(SCC(=O)NCCN2C(=O)CSC2=O)n[nH]1	-8	2	0	0	0
Cc1ccc(CN2CCN(CC(=O)N=Nc3c(O)[nH]c4ccccc34)CC2)cc1	-3	4	0	1	20*
COC(=O)c1cc(NS(=O)(=O)c2ccc(N3CCCCCC3)c([N+](=O)[O-])c2)cc(C(=O)OC)c1	8	1	4	0	9
O=c1cc(C(F)(F)F)nc(SCc2cccnc2)[nH]1	-5	nt	nt	0	2
CCC(=O)OCCNc1cc(SCCC(=O)OC)c2nonc2c1[N+](=O)[O-]	24	13	2	0	2
CCc1ccc(C(=O)CSc2n[nH]c(-c3ccncc3)n2)cc1	-10	1	-2	0	-18
O=C(NCc1cccc(Cl)c1)c1ccc2nc(N3CCOCC3)sc2c1	8	-6	-3	1	-3
CCOc1ccc(Nc2nc(N)c3ccccc3n2)cc1	1	0	-3	0	28*
Cc1cccc2c1-c1sc(C(=O)Nc3cccnc3)cc1CO2	-2	i	-279	0	18*
Cn1c(SC/C=C/c2ccccc2)nnc1-c1ccco1	1	-1	-2	0	12*
O=C(C1=NN(c2ccccc2)C2C(=O)N(c3cccc(Cl)c3)C(=O)C12)c1ccccc1 (configuration not stated)	64*	-12	-5	0	-7
COc1ccc(NC(=O)C(Cl)=C(Cl)Cl)cn1	-4	-2	0	1	0
SMILES	FAS TE block	ADAM10 inh	ADAM17 inh	aDG glyco up	NR3A LBD binder
COc1ccc(C(=O)c2sc3nc(-c4ccccc4)ccc3c2N)cc1	25	nt	nt	0	18*
Cc1ccc(-c2nc(N=Nc3ccc(O)cc3)n[nH]2)cc1	-6	1	3	0	1
Cc1ccc(-c2nn(-c3ccccc3)cc2/C=N/NS(=O)(=O)c2ccccc2)cc1	25	12	7	0	24*
Cc1ccc(-c2c(NC(=O)c3ccc(F)cc3)nc3ncccn23)cc1	nt	-301	-89	nt	nt
CCOC(=O)CSc1nc2ccc(Nc3nc(N4CCOCC4)nc(N4CCOCC4)n3)cc2s1	54*	4	5	0	-1
Cc1ccc2nc(C)c(C(=O)N/N=C/c3ccco3)cc2c1	-12	-2	2	0	11*
COc1ccccc1/C=N/NC(=O)c1ccc(Br)cc1	4	3	-2	0	2
CCC1CCCCN1CCCNC(=O)CN1C(=O)COc2ccc(S(=O)(=O)N3CCOCC3)cc21 (configuration not stated)	-5	-9	-1	0	-3
Cc1cccc2sc(NC(=O)c3cccc(S(=O)(=O)N4CCc5ccccc54)c3)nc12	42	-13	-4	0	10
Cc1ccc(Cl)cc1N1CCN(CC(=O)NC2CCCc3ccccc32)CC1 (configuration not stated)	22	11	3	0	10*
COc1cc(C=C2Cc3ccccc3C2=O)cc(OC)c1OC	0	-13	1	0	nt
O=C(CSc1nnc(-c2ccc(O)cc2)n1Cc1ccco1)c1cccs1	-2	3	-1	0	-3
O=[N+]([O-])c1ccc(C=NNc2ccc(S(=O)(=O)O)cc2)cc1	4	9	3	0	-19
CCOC(=O)CC(=O)CSc1ccc2nnc(-c3ccc(C)cc3)n2n1	3	-29	-15	0	0
Cn1c(=O)oc2cc(S(=O)(=O)N3CCN(c4ccccc4F)CC3)ccc21	-17	2	-2	1	12*
CN(C)CCOC(=O)CCc1ccccc1	-5	3	-3	0	0
Cc1csc2ncnc(N3CCN(C(=S)Nc4ccc(C(F)(F)F)cc4)CC3)c12	42	-1	0	0	15*
CSc1nnc2c3cc(F)ccc3n(Cc3ccccc3)c2n1	-2	0	-3	0	39*
C/C(=N\NC(=O)c1nnn(-c2nonc2N)c1CN(C)c1ccccc1)c1ccccc1O	31	-2	-1	0	14*
O=C(Nc1ccc(S(=O)(=O)N2CCOCC2)cc1)c1ccc([N+](=O)[O-])o1	-7	8	3	0	-2
Cc1cccc(NC(=S)N/N=C/c2cccc([N+](=O)[O-])c2)c1	24	nt	nt	0	150*
COC(=O)CN(c1cc(OC)ccc1OC)S(=O)(=O)c1ccc(OC)c(OC)c1	-2	-1	-7	0	10*
COc1cccc(NC(=O)CSc2nc3ccsc3c(=O)n2-c2ccc(C(=O)O)cc2)c1	-3	0	-3	0	-3
CC1=NN(C(N)=S)C(=O)C1N=Nc1ccc(C)c(Br)c1 (configuration not stated)	-1	5	-1	0	12*
O=C(CSc1ccccc1)Nc1nnc(COc2ccc(Cl)cc2)s1	6	1	2	0	14*
CC(C)CCNC(=O)NC(=O)COC(=O)/C=C/c1cnc2ccccc2n1	-46	-3	-3	0	11*

Screening data as filed in PubChem.
